Assay results published in the supplement of paper PMC9942566.
Counter-ions that a name gives are not always drawn. ± gives the standard deviation of the averaged measurements.

test system: Serratia marcescens K904 PosmB-luxCDABE reporter (pMQ747); assay: PosmB-lux reporter fold induction (RLU/OD600 relative to no-compound control), highest over Biolog concentrations; higher = stronger reporter activation; conditions: Biolog plate: PM11; well positions: C1-4; ΔrcsB mutant CMS5177; 4 h
Description: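 Serratia marcescens K904 (wild type) or its isogenic ΔrcsB mutant, carrying the Rcs-dependent PosmB-luxCDABE reporter plasmid pMQ747, was grown in LB at OD600 0.1 in Biolog Phenotype MicroArray plates PM11-20 for 4 h at 30-32°C. Each compound is present at 3-4 proprietary concentrations (not stated); per the Fig. S1 legend the value given is the highest fold over those wells. Three independent trials.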

Compound | PosmB-lux reporter fold induction
Cc1c(N)nc([C@H](CC(N)=O)NC[C@H](N)C(N)=O)nc1C(=O)N[C@H](C(=O)N[C@H](C)[C@@H](O)[C@H](C)C(=O)N[C@H](C(=O)NCCc1nc(-c2nc(C(=O)NCCC[S+](C)C)cs2)cs1)[C@@H](C)O)[C@@H](OC1OC(CO)C(O)C(O)C1OC1OC(CO)C(O)C(OC(N)=O)C1O)c1cnc[nH]1 (stereo not given in full) [Bleomycin] | 0.988 ± 0.1

same assay, conditions: Biolog plate: PM11; well positions: G9-12; ΔrcsB mutant CMS5177; 4 h

Compound | PosmB-lux reporter fold induction
O=[Te]([O-])[O-].[K+].[K+] [Potassium tellurite] | 1.14 ± 0.19

same assay, conditions: Biolog plate: PM13; well positions: A9-12; ΔrcsB mutant CMS5177; 4 h

Compound | PosmB-lux reporter fold induction
[Cl][Ni][Cl] [Nickel chloride] | 1.06 ± 0.2

same assay, conditions: Biolog plate: PM13; well positions: B9-12; ΔrcsB mutant CMS5177; 4 h

Compound | PosmB-lux reporter fold induction
CCn1cc(C(=O)O)c(=O)c2cc3c(cc21)OCO3 [Oxolinic acid] | 4.3 ± 0.48

same assay, conditions: Biolog plate: PM14; well positions: B5-8; ΔrcsB mutant CMS5177; 4 h

Compound | PosmB-lux reporter fold induction
CCCCc1ccc(C(=O)O)nc1 [Fusaric acid] | 1 ± 0.025

same assay, conditions: Biolog plate: PM14; well positions: B9-12; ΔrcsB mutant CMS5177; 4 h

Compound | PosmB-lux reporter fold induction
O=[As]([O-])([O-])[O-].[Na+].[Na+].[Na+] [Sodium arsenate] | 0.724 ± 0.054

same assay, conditions: Biolog plate: PM14; well positions: C9-12; ΔrcsB mutant CMS5177; 4 h

Compound | PosmB-lux reporter fold induction
N#CO [Sodium cyanate] | 1.38 ± 0.44

same assay, conditions: Biolog plate: PM14; well positions: D1-4; ΔrcsB mutant CMS5177; 4 h

Compound | PosmB-lux reporter fold induction
[Cl][Cd][Cl] [Cadmium chloride] | 0.871 ± 0.061

same assay, conditions: Biolog plate: PM14; well positions: D5-8; ΔrcsB mutant CMS5177; 4 h

Compound | PosmB-lux reporter fold induction
O=C(O)CI [Iodoacetate] | 0.974 ± 0.21

same assay, conditions: Biolog plate: PM14; well positions: D9-12; ΔrcsB mutant CMS5177; 4 h

Compound | PosmB-lux reporter fold induction
[Na+].[Na+].[O]=[Cr](=[O])([O-])[O][Cr](=[O])(=[O])[O-] [Sodium dichromate] | 1.03 ± 0.33

same assay, conditions: Biolog plate: PM14; well positions: G9-12; ΔrcsB mutant CMS5177; 4 h

Compound | PosmB-lux reporter fold induction
O=[N+]([O-])[O-].[Na+] [Sodium nitrate] | 2.32 ± 0.21

same assay, conditions: Biolog plate: PM15; well positions: E9-12; ΔrcsB mutant CMS5177; 4 h

Compound | PosmB-lux reporter fold induction
C[n+]1ccc(-c2cc[n+](C)cc2)cc1 [Methyl viologen] | 1.89 ± 0.16

same assay, conditions: Biolog plate: PM15; well positions: G5-8; ΔrcsB mutant CMS5177; 4 h

Compound | PosmB-lux reporter fold induction
[N-]=[N+]=[N-] [Sodium azide] | 1.5 ± 0.15

same assay, conditions: Biolog plate: PM15; well positions: H1-4; ΔrcsB mutant CMS5177; 4 h

Compound | PosmB-lux reporter fold induction
O=[N+]([O-])c1ncc[nH]1 [2-Nitroimidazole] | 1.51 ± 0.7

same assay, conditions: Biolog plate: PM16; well positions: C1-4; ΔrcsB mutant CMS5177; 4 h

Compound | PosmB-lux reporter fold induction
CN(C)S(=O)(=O)N(SC(F)(Cl)Cl)c1ccccc1 [dichlofluanid] | 2.54 ± 1.7

same assay, conditions: Biolog plate: PM16; well positions: C9-12; ΔrcsB mutant CMS5177; 4 h

Compound | PosmB-lux reporter fold induction
CCCCCCCCCCCCCCCC[n+]1ccccc1 [cetylpyridinium] | 1.77 ± 0.53

same assay, conditions: Biolog plate: PM16; well positions: D1-4; ΔrcsB mutant CMS5177; 4 h

Compound | PosmB-lux reporter fold induction
O=[N+]([O-])c1ccc(Cl)c([N+](=O)[O-])c1 [1-chloro-2,4-dinitrobenzene] | 1.75 ± 0.99

same assay, conditions: Biolog plate: PM16; well positions: F1-4; ΔrcsB mutant CMS5177; 4 h

Compound | PosmB-lux reporter fold induction
O=[Te]([O-])[O-].[K+].[K+] [potassium tellurite] | 1.28 ± 0.43

same assay, conditions: Biolog plate: PM16; well positions: F5-8; ΔrcsB mutant CMS5177; 4 h

Compound | PosmB-lux reporter fold induction
O=[Se]([O-])[O-].[Na+].[Na+] [sodium selenite] | 1.25 ± 0.21

same assay, conditions: Biolog plate: PM17; well positions: A5-8; ΔrcsB mutant CMS5177; 4 h

Compound | PosmB-lux reporter fold induction
NC(CCl)C(=O)O [b-chloro-L-alanine hydrochloride] | 1.04 ± 0.15

same assay, conditions: Biolog plate: PM17; well positions: B5-8; ΔrcsB mutant CMS5177; 4 h

Compound | PosmB-lux reporter fold induction
CNC1CC(N)C(O)C(OC2OC(CO)C(O)C3OC4(OC(C(N)CO)C(O)C(O)C4O)OC23)C1O (stereo not given) [hygromycin B] | 1.37 ± 0.19

same assay, conditions: Biolog plate: PM17; well positions: C1-4; ΔrcsB mutant CMS5177; 4 h

Compound | PosmB-lux reporter fold induction
Nc1ccncc1 [4-aminopyridine] | 1.95 ± 1.4

same assay, conditions: Biolog plate: PM17; well positions: D1-4; ΔrcsB mutant CMS5177; 4 h

Compound | PosmB-lux reporter fold induction
CC1=C(C(=O)Nc2ccccc2)S(=O)(=O)CCO1 [oxycarboxin] | 1.01 ± 0.57

same assay, conditions: Biolog plate: PM17; well positions: D5-8; ΔrcsB mutant CMS5177; 4 h

Compound | PosmB-lux reporter fold induction
Nc1ncn[nH]1 [3-amino-1,2,4-triazole] | 5.84 ± 4.5

same assay, conditions: Biolog plate: PM17; well positions: G1-4; ΔrcsB mutant CMS5177; 4 h

Compound | PosmB-lux reporter fold induction
O=C(O)CCCc1ccc(N(CCCl)CCCl)cc1 [chlorambucil] | 1.28 ± 0.21

same assay, conditions: Biolog plate: PM18; well positions: C9-12; ΔrcsB mutant CMS5177; 4 h

Compound | PosmB-lux reporter fold induction
Oc1c(Cl)c(Cl)c(Cl)c(Cl)c1Cl [pentachloro-phenol] | 0.784 ± 0.046

same assay, conditions: Biolog plate: PM18; well positions: E5-8; ΔrcsB mutant CMS5177; 4 h

Compound | PosmB-lux reporter fold induction
[O-][I+3]([O-])([O-])O [sodium m-periodate] | 1.04 ± 0.24

same assay, conditions: Biolog plate: PM18; well positions: E9-12; ΔrcsB mutant CMS5177; 4 h

Compound | PosmB-lux reporter fold induction
[Cl][Sb]([Cl])[Cl] [antimony (III) chloride] | 0.481 ± 0.06

same assay, conditions: Biolog plate: PM18; well positions: F1-4; ΔrcsB mutant CMS5177; 4 h

Compound | PosmB-lux reporter fold induction
NNC(N)=O [semicarbazide] | 3.86 ± 1.5

same assay, conditions: Biolog plate: PM18; well positions: G1-4; ΔrcsB mutant CMS5177; 4 h

Compound | PosmB-lux reporter fold induction
Oc1cc(Cl)ccc1Oc1ccc(Cl)cc1Cl [triclosan] | 1.05 ± 0.51

same assay, conditions: Biolog plate: PM18; well positions: G5-8; ΔrcsB mutant CMS5177; 4 h

Compound | PosmB-lux reporter fold induction
Nc1n[nH]c(N)n1 [3,5-diamino-1,2,4-triazole (Guanazole)] | 12 ± 5.6

same assay, conditions: Biolog plate: PM18; well positions: H5-8; ΔrcsB mutant CMS5177; 4 h

Compound | PosmB-lux reporter fold induction
Oc1ccccc1-c1ccccc1 [2-phenylphenol] | 1.22 ± 0.42

same assay, conditions: Biolog plate: PM18; well positions: H9-12; ΔrcsB mutant CMS5177; 4 h

Compound | PosmB-lux reporter fold induction
CC1=CC(=O)c2c(O)cccc2C1=O [plumbagin] | 1.11 ± 0.53

same assay, conditions: Biolog plate: PM20; well positions: C5-8; ΔrcsB mutant CMS5177; 4 h

Compound | PosmB-lux reporter fold induction
CN1[C@@H]2CC[C@H]1C[C@@H](OC(=O)C(CO)c1ccccc1)C2 (stereo not given in full) [atropine] | 1.49 ± 0.44

same assay, conditions: Biolog plate: PM20; well positions: E5-8; ΔrcsB mutant CMS5177; 4 h

Compound | PosmB-lux reporter fold induction
CCCCCCCCCCCCNC(=N)N [dodine] | 1.31 ± 0.24

same assay, conditions: Biolog plate: PM20; well positions: F1-4; ΔrcsB mutant CMS5177; 4 h

Compound | PosmB-lux reporter fold induction
O=c1cc(O)c2ccccc2o1 [4-hydroxyl-coumarin] | 1.62 ± 0.32

same assay, conditions: Biolog plate: PM20; well positions: G1-4; ΔrcsB mutant CMS5177; 4 h

Compound | PosmB-lux reporter fold induction
O=C1C2CC=CCC2C(=O)N1SC(Cl)(Cl)Cl (stereo not given) [captan] | 1.72 ± 0.34

same assay, conditions: Biolog plate: PM20; well positions: G9-12; ΔrcsB mutant CMS5177; 4 h

Compound | PosmB-lux reporter fold induction
Oc1cccc2cccnc12 [8-hydroxy-quinoline] | 1.84 ± 0.48

same assay, conditions: Biolog plate: PM20; well positions: H1-4; ΔrcsB mutant CMS5177; 4 h

Compound | PosmB-lux reporter fold induction
O=C1C=C2C(=CCOC2O)O1 (stereo not given) [patulin] | 2.24 ± 1.1

same assay, conditions: Biolog plate: PM20; well positions: H5-8; ΔrcsB mutant CMS5177; 4 h

Compound | PosmB-lux reporter fold induction
Cc1ccc(N(SC(F)(Cl)Cl)S(=O)(=O)N(C)C)cc1 [tolylfluanid] | 1.7 ± 0.64
